Shown are actives, neighbours in structure and some others; about 7.1% of the full set was active somewhere.
SW480 rereplic = A quantitative high throughput screen for small molecules that induce DNA re-replication in SW480 colon adenocarcinoma cells. AID 624297, 2012. hit rate 1.8% among 340,000. SW480 DNA re-replication, Hoechst DNA content imaging, 48 h. Potency, µM (series often up to 46.1 µM), hits mostly activators; note: nearly all actives have a fitted effect of over 55% in size
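Quantitative HTS format with DMSO vehicle controls; 48 hr drug incubation at 37 C, then 40 min Hoechst staining and scanning imager measurement at 405 nm excitation.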
MCF10A rereplic = A quantitative high throughput screen for small molecules that induce DNA re-replication in MCF 10a normal breast cells; MCF 10A DNA re-replication, Hoechst nuclear intensity, 48 h; Potency, µM (highest dose often 46.1 µM), hits mostly activators; hit rate 2.9% among 350,000; AID 624296, 2012; note: nearly all actives have a fitted effect of over 50% in size
IL-1B inflam inh = qHTS for Inhibitors of Inflammasome Signaling: IL-1-beta AlphaLISA Primary Screen | THP-1 LPS/ATP IL-1B secretion, AlphaLISA, 16 h; stronger effect = lower value | activity change, % at 57.5 µM | hit rate 4.7% among 360,000; in the data active = activity change below about -50%; inconclusive = mostly about -30% to -49%
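Secreted IL-1B measured by AlphaLISA bead assay after 16 h compound exposure of THP-1 cells; compounds (final up to 57.5 uM) added 1 h before LPS (250 ng/mL) and ATP (1.25 mM) stimulation; lower signal means less secretion.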
PINK1 modulator = A Quantitative High throughput Screen to Identify Chemical Modulators of PINK1 Expression; PINK1 immunofluorescence, high-content cytometry, 24 h; Potency, µM (top dose mostly 76.6 µM), hits mostly activators; hit rate 0.2% among 410,000; AID 624263, 2012; active = well fitted activation curve with a large enough effect; inconclusive = small, poorly fitted or top-dose-only effect; cell line not stated here; note: nearly all actives have a fitted effect of over 65% in size
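Measures PINK1 amount and localization on or inside mitochondria by immunofluorescence. Stable cells get compounds at 5 concentrations for 24 hours before fixation and staining; CCCP controls included.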
ATXN viability = Viability Counterscreen for Primary qHTS for Inhibitors of ATXN expression. Potency, µM (titrated, usually from 56.7 µM), actives largely listed as cytotoxic. hit rate 0.49% among 400,000. S2 cells (HEK-293 line with an ATXN2-luciferase reporter) viability, CellTiter-Fluor protease fluorescence, 24 h; note: nearly all actives have a fitted effect of over 40% in size
ATXN2 expr inh = Primary qHTS for Inhibitors of ATXN expression; HEK-293 ATXN2-luciferase reporter, luminescence, 24 h; Potency, µM (highest dose often 57 µM), most hits filed as inhibitors; hit rate 0.72% among 360,000; AID 1745845, 2022; note: nearly all actives have a fitted effect of over 55% in size
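ATXN2-luciferase reporter cells (luciferase flanked by upstream and downstream ATXN2 gene portions) were treated 24 h at 37 °C with compounds at up to 57 uM. SteadyGlo luminescence gave expression; GF-AFC fluorescence gave viability.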
Hits are given with their value; – = inactive; ? = inconclusive; · = no result shown; [ ] = dose if it differs, or a comment. Unless noted, calls come from the whole dose curve; as a rule, active = well fitted curve in the direction sought with a large enough effect; inconclusive = small, poorly fitted or top-dose-only effect, or another doubt; inactive = no such curve, though single readings can be large; an effect the other way counts as inactive or inconclusive.

SMILES | SW480 rereplic | MCF10A rereplic | IL-1B inflam inh | PINK1 modulator | ATXN viability | ATXN2 expr inh
O=C(NNC(=O)C12CC3CC(CC(O)(C3)C1)C2)c1ccccc1O | 16µM | – | – | – | – | –
Cn1c(Cc2ccccc2)nnc1SCC(=O)NCCc1ccccc1 | – | 0.58µM | – | – | – | –
COc1ccc(/C=N/Nc2nc(-c3ccc(Cl)cc3)cc(C(F)(F)F)n2)cc1OC | – | – | -52.9 | – | – | –
N#Cc1c2ccc(O)cc2n2ccccc12 | ? | ? | -52 | – | · | –
CC(=O)Nc1ccc(NC(=O)COc2c(C)cc(Br)cc2C)cc1 | – | – | – | – | – | –
CC[n+]1cccc(-c2nc3ccccc3s2)c1 | – | – | – | – | – | –
CCNC(=O)C1CCCN(C(=O)c2ccc(OC)c(OC)c2)CC1 (configuration not stated) | · | · | – | – | – | –
CCOC(=O)C1CCN(CC(C)(C)NS(=O)(=O)c2ccc(C)cc2)CC1 | – | – | – | – | – | –
Cn1nc(C(=O)Oc2cc(=O)n(C)c3ccccc23)c2ccccc2c1=O | – | – | – | – | 0.224µM | ·
CN(CCc1ccccc1)C(=O)c1ccc(NC(=O)Cc2cccc([N+](=O)[O-])c2)cc1 | – | – | -50.8 | – | ? | ?
Cc1cc(C)c2c(=O)cc(C(=O)Nc3ccc(S(=O)(=O)Nc4nc(C)cc(C)n4)cc3)oc2c1 | · | · | · | – | – | –
COC(=O)Cc1ccc(OC2(C)CCN(Cc3ccccc3OC(F)F)C2)cc1 (configuration not stated) | · | · | -54 | – | – | –
C=CCOc1ccc(Br)cc1CNC(C)(C)CO | – | – | – | – | – | ·
Cc1ccc(NC(=O)c2cc3c(=O)[nH]c4ccccc4c3n2C)cc1F | · | · | · | – | – | –
O=C(O)c1c(Cl)c(Cl)c(Cl)c(Cl)c1C(=O)OCC1CCCO1 (configuration not stated) | · | · | – | – | – | ·
O=C1C=CC(O)(c2cc(=O)c3c(O)cc(O)cc3o2)C=C1 | 4.11µM | 1.46µM | -103.9 | – | 12.6µM | 7.94µM
CCCCCCCCN1C(=O)[C@H](CC(=O)NCc2ccccc2)C[C@@]2(C(=O)OCC)CCCC=C12 | · | · | -72 | – | ? | ?
Cc1ccc(N(C)C(=O)C2CCN(S(=O)(=O)c3c(C)noc3/C=C/c3c(C)cc(C)cc3C)CC2)cc1 | · | · | · | – | · | ·
Nc1nc(Sc2ccc(C(F)(F)F)cc2[N+](=O)[O-])n[nH]1 | – | – | – | – | – | –
CCCCn1c2ccc(F)cc2c2nnc(NN)nc21 | ? | 0.65µM | – | ? | – | ?
CSc1ccc(NC(=O)C2(C)CCN2C(=O)c2sccc2C)cc1 (configuration not stated) | · | · | -71 | – | – | –
N#Cc1c(-c2ccccc2)cc(-c2ccc3c(c2)OCO3)[nH]c1=O | 18µM | ? | – | – | – | –
CCOC(=O)COc1ccc2c(C)c(CCN(CC)CC)c(=O)oc2c1Cl | – | – | · | · | – | –
CC1=Nc2ccc(C)cc2/C1=C/c1c(N)n2nc(CC(=O)N3CCOCC3)sc2nc1=O | – | – | – | – | – | ·
Cc1ccc(O)c(-c2cc(-c3ccccc3[N+](=O)[O-])[nH]n2)c1 | – | ? | -87 | – | · | –
SMILES | SW480 rereplic | MCF10A rereplic | IL-1B inflam inh | PINK1 modulator | ATXN viability | ATXN2 expr inh
CC(C)NC(=O)N(C)C[C@H]1Oc2c(NC(=O)Cc3ccccc3)cccc2C(=O)N([C@H](C)CO)C[C@@H]1C | – | – | – | – | – | –
O=C1NCC(O)=C1C=NC12CC3CC(CC(C3)C1)C2 | ? | 14.6µM | – | – | – | –
C1COCCNCCOCCOCCN1 | –[9.22 µM] | – | ? | – | – | –
CCOC(=O)Nc1nc(-c2ccccc2)c(C(=O)c2ccccc2)s1 | 0.92µM | 1.2µM | – | – | – | –
Cc1ccc(OCC(=O)Nc2ccc3c(c2)nc(CCN2CCCCC2)n3C)cc1 | – | – | -61 | – | – | ·
CCOc1ccc(N(CC)S(=O)(=O)N2CCCC(C(=O)Nc3ccc(NC(C)=O)cc3)C2)cc1 (configuration not stated) | · | · | · | – | · | ·
CC(=O)c1c(C)nn(CC(O)Cn2c3c(c4cc(C)ccc42)CCCC3=O)c1C (configuration not stated) | ? | ? | -62.2 | – | – | –
COc1ccc(Cl)cc1NC(=O)C(=O)NCc1ccncc1 | – | – | -52 | – | – | –
CC(C)Cc1nc(N2CCN(C(=O)c3ccco3)CC2)c(C#N)c2c1CCC2 | – | 21µM | – | – | – | –
COC(C(=O)C(O)C(C)O)C1Cc2cc3cc(OC4CC(OC5CC(O)C(O)C(C)O5)C(O)C(C)O4)c(C)c(O)c3c(O)c2C(=O)C1OC1CC(OC2CC(OC3CC(C)(O)C(O)C(C)O3)C(O)C(C)O2)C(O)C(C)O1 (configuration not stated) | – | ? | · | – | · | ·
COc1ccc(-c2nc(SC)n(C)c(=O)c2C#N)cc1OC | – | ? | -76 | – | – | –
C/C(=N\NC(=O)Cc1ccccc1)c1cccs1 | – | 18µM | – | – | – | –
Cc1ccc(S(=O)(=O)Nc2ccc3ccccc3c2[N+](=O)[O-])cc1 | – | 18.4µM | – | – | – | –
CC(C)NC(=O)N(C)C[C@H]1Oc2c(NC(=O)Nc3ccc(C(F)(F)F)cc3)cccc2C(=O)N([C@H](C)CO)C[C@@H]1C | –[9.22 µM] | – | ? | – | ? | –
CC(C)(C)CC(C)(C)NC(=O)CSCC(=O)Nc1ccc2ccccc2c1 | – | – | -94 | – | – | –
COc1ccc(CNC(=O)Cn2c(SCC(=O)N(C)c3ccccc3)nc3ccccc32)cc1 | · | · | · | – | – | –
CC(C)N1CCc2c(sc(NC(=O)c3ccc4ccccc4c3)c2C(N)=O)C1 | 14.6µM | 9.2µM | -84.4 | – | – | –
CCOC(=O)c1ccc(S(=O)(=O)N2CCN(C/C=C/c3ccccc3)CC2)cc1 | – | – | – | – | – | –
COc1ccc(-c2csc(Nc3ccc(S(N)(=O)=O)cc3)n2)cc1OC | ? | ? | -64 | – | – | ?
Cc1cccc(Cn2cc(/C=C/[N+](=O)[O-])c3ccccc32)c1 | ? | 21µM | -67 | – | ? | –
NC(=O)c1ccc2nc(-c3ccc(Oc4ccc(Cl)cc4)cc3)[nH]c2c1 | · | · | · | · | · | –
Cc1ccc(OCCCC(=O)Nc2nc3ccccc3[nH]2)cc1 | – | – | – | – | – | –
Cc1nc2c(-c3ccc(Cl)cc3)cnn2c(N)c1-c1ccc(F)cc1 | – | – | ? | – | – | ·
CC(C)COCc1ccc(O)c2ncccc12 | ? | – | – | – | – | ?
Cc1cc(C)cc(-n2cnc3cc(C(=O)NCCc4ccccc4)ccc32)c1 | · | · | · | – | · | ·
O=C(CN1C(=O)/C(=C/c2ccccc2)SC1=S)NC1C=CS(=O)(=O)C1 (configuration not stated) | – | – | ? | – | – | –

Bioassay records as filed in PubChem.
